DT40 TDP1 CPT = DT40-hTDP1 cell growth loss with CPT. chicken DT40 Tdp1-/-;hTDP1 cells + 20 nM CPT, ATP luminescence, 48 h. Potency, µM (highest dose often 46.2 µM), inactives show top-dose activity change, negative = growth inhibition, usual class: inhibitors. actives 12% (n = 420,000). AID 686979; also: potency is read from the fitted curve at half-maximal effect; % is scaled to controls: 0 for no effect and ±100 for the full control effect; nearly all actives have a fitted effect of over 55% in size
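Chicken DT40 Tdp1-/- cells complemented with human TDP1, 400 cells/well, exposed to compounds plus 20 nM camptothecin for at least 48 h at 37 C; viability read as ATP content by CellTiter-Glo luminescence.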
TGFb SMAD3 inh = TGF-b pathway inhibition; actives 1.2% (n = 410,000); HepG2 CAGA-GFP TGF-b/SMAD3 reporter, GFP fluorescence, 18 h; TGF-beta stimulated, 500 pg/mL final; Potency, µM (titrated, usually from 46.1 µM), inactives show at the top dose activity, negative = inhibition, actives largely listed as inhibitors; also: potency is read from the fitted curve at half-maximal effect; % is scaled to controls: 0 for no effect and ±100 for the full control effect; nearly all actives have a fitted effect of over 65% in size
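Read-out: total well GFP (ex488/em500-530) summed from mean per-cell fluorescence. Cells: HEPG2 CAGA-GFP, 1% FBS DMEM, 18 h at 37 degrees C with 500 pg/mL final TGF-beta. Unstimulated wells served as the full-inhibition control; stimulated DMSO wells = 0%.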
IL-1B inflam inh = blocks inflammasome-driven IL-1 beta release. THP-1 LPS/ATP IL-1B secretion, AlphaLISA, 16 h; active compounds read low. activity change, % at 57.5 µM. actives 4.7% (n = 360,000); in the data active = activity change below about -50%; inconclusive = mostly about -30% to -49%; also: % is scaled to controls: 0 for no effect and ±100 for the full control effect
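THP-1 cells pretreated 1 hr with compounds (up to 57.5 uM final), then stimulated with LPS (250 ng/mL final) plus ATP (1.25 mM final); secreted IL-1B measured by AlphaLISA after 16 hr, decreased signal indicating inhibition.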
DT40 TDP1 no CPT = qHTS for Inhibitors of human tyrosyl-DNA phosphodiesterase 1 (TDP1): qHTS in cells in absence of CPT; DT40 Tdp1-/- hTDP1 cells, no CPT, ATP luminescence, 48 h; Potency, µM (top dose mostly 46.2 µM), for the others: top-dose activity change, negative = growth inhibition, usual class: inhibitors; actives 15% (n = 420,000); also: potency is read from the fitted curve at half-maximal effect; % is scaled to controls: 0 for no effect and ±100 for the full control effect; nearly all actives have a fitted effect of over 55% in size
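Growth kinetics read by CellTiter-Glo luminescence after ≥48 hr at 37 °C. Cells: DT40 Tdp1-/- stably carrying human TDP1, 400 per well, compound exposure in the absence of CPT (DMSO vehicle).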
TDP1 inh = TDP1 (human) enzyme inhibition. recombinant TDP1, AlphaScreen DNA substrate cleavage. Potency, µM (top dose mostly 130 µM), without a hit: at the top dose activity change, negative = inhibition, hits mostly inhibitors. actives 0.28% (n = 350,000). AID 485290; also: potency is read from the fitted curve at half-maximal effect; % is scaled to controls: 0 for no effect and ±100 for the full control effect; nearly all actives have a fitted effect of over 40% in size
Target sequence (Q9NUW8 whole entry, looked up): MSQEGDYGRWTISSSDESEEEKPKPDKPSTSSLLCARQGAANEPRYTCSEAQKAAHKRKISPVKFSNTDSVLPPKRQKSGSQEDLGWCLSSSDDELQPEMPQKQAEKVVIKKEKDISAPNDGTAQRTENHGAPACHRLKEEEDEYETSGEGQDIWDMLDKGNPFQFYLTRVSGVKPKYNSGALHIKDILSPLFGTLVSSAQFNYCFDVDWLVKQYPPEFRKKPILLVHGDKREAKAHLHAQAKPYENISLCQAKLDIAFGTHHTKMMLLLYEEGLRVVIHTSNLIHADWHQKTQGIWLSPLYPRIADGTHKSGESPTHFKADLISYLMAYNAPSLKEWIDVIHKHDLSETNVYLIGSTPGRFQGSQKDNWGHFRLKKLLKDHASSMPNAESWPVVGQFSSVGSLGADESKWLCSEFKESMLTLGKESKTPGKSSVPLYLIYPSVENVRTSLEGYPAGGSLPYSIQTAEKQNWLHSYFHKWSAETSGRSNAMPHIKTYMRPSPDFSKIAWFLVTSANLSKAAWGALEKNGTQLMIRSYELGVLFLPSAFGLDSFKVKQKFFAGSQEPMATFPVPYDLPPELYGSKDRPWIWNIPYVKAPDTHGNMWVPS
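Recombinant human Tdp1 (E. coli-expressed, 1 nM final) preincubated with compounds 15 min at room temperature, then 5'-biotin/3'-phosphotyrosine-FITC DNA substrate (15 nM final) added for 5 min. AlphaScreen beads (10 ug/ml final) added 10 min; cleavage lowers signal.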
HepG2 tox = HepG2 cytotoxicity, counter-screen for TGF-b inhibitors; HepG2 CAGA-GFP viability, ATP luminescence, 18 h; Potency, µM (series often up to 46.1 µM), inactives show at the top dose activity change, negative = cytotoxicity, actives largely listed as cytotoxic; actives 0.76% (n = 410,000); AID 588856; also: potency is read from the fitted curve at half-maximal effect
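CellTiter-Glo luminescence gave cytotoxicity after 18 hours at 37 degrees C. The cells were HepG2 CAGA-GFP in 1% FBS DMEM, stimulated with 500 pg/mL TGF-beta after compound addition. %Activity was normalised to no-cell wells (complete cell-killing) and DMSO (no toxicity), and curves were fitted and classified.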
* marks the source's active call; other numbers are inactive results; ? = inconclusive; · = no result shown; [ ] = dose if it differs, or a comment. Only some compounds are listed: those with a hit (about 19% of all), similar ones and a draw of the others. Unless noted, calls follow the shape of the dose curve; as a rule, active = well fitted curve in the direction sought with a large enough effect; inconclusive = small, poorly fitted or top-dose-only effect, or another doubt; inactive = no such curve, though single readings can be large; an effect the other way counts as inactive or inconclusive.

SMILES	DT40 TDP1 CPT	TGFb SMAD3 inh	IL-1B inflam inh	DT40 TDP1 no CPT	TDP1 inh	HepG2 tox
COc1ccc(-c2cn3cccnc3n2)cc1NC(=O)c1c(F)cccc1F	?	-25.5%	·	25.9µM*	1.1%	-34.9%
C=CCN1C(=O)C2(OCCCO2)c2cc(C)ccc21	4.3%	13.3%	-17.2	2.8%	2.3%	1.6%
Cc1nc(N2CCOCC2)c2nc(-c3ccccc3)n(CCN(C)C)c2n1	·	·	·	·	2.7%	·
O=C(NCCN1CCOCC1)c1ccc2c(c1)N(Cc1ccc(F)cc1)C(=O)CS2	-9.6%	6.0%	-6.4	3.4%	2.2%	-2.2%
CCOC(=O)c1sc(NC(=O)C2CC(=O)N(c3ccc(OCC)cc3)C2)nc1C (centres undefined)	0.2%	-0.1%	18.4	-0.3%	·	-0.6%
O=C(CCc1nc(-c2ccccc2Cl)no1)NC1CCCCC1	?	7.1%	9.2	20.6µM*	·	16.1%
COc1ccc(N2CCN(c3ncnc4c3cnn4-c3ccc(C)cc3C)CC2)cc1	?	-13.5%	20.0	11.6µM*	10.3%	-12.8%
C[C@@H]1CN(S(=O)(=O)C(C)(C)C)[C@H](CCO)/C1=C\c1ccccc1	-10.8%	-9.2%	9.4	-26.7%	·	-18.6%
COc1cccc(NC(=O)c2ccccc2OCC(=O)Nc2ccc(Br)cc2)c1	?	?	·	?	·	-11.9%
O=C(Cc1ccccc1[N+](=O)[O-])Nc1ccc(S(=O)(=O)N2CCCC2)cc1	·	·	·	·	5.1%	·
O=[N+]([O-])c1cnccc1Nc1ccccc1	?	7.9%	14.7	?	3.3%	-8.1%
CCn1cc(C(=O)NCCc2ccc(OC)cc2)c(=O)c2ccc(C)nc21	?	-3.6%	7.5	23.1µM*	-0.1%	-3.7%
CC(=O)c1cccc(NC(=O)c2nc3ccccc3n(C)c2=O)c1	14.6µM*	15.5%	·	10.3µM*	2.5%	-30.6%
Oc1ccc(-c2nc3ccccc3s2)cc1	?	?	13.6	-16.0%	0.0%	-59.1%
Cc1ccc(-n2nc(C)c(C3(O)C(=O)N(C(C)C)c4ccccc43)c2N)cc1 (centres undefined)	10.3µM*	?	8.1	11.6µM*	-0.6%	-19.5%
CCOc1cc2[nH]c(=S)n(Cc3ccc(C(=O)NCCCOC)cc3)c(=O)c2cc1OCC	-23.3%	1.4%	21.3	0.4%	·	0.1%
CN(C(=O)c1ccc(NC(=O)Cc2ccc(NC(=O)C3CCN(C(=O)CCc4ccccc4)CC3)cc2)cc1)C1CC1	25.9µM*	-12.2%	-8.9	18.4µM*	7.8%	-14.3%
CC(C)(C)NC(=O)C(c1c[nH]c2ccccc12)N(C(=O)Cn1nnc(-c2ccc(F)cc2)n1)c1cccc(O)c1 (centres undefined)	?	?	?	20.6µM*	5.4%	-22.5%
CC(C)(C)OC(=O)CNC(=O)c1nc[nH]c1C(=O)NCc1ccc(CNC(=O)OC(C)(C)C)cc1	18.4µM*	-30.1%	3.6	14.6µM*	·	-30.7%
CCc1ccc(NS(=O)(=O)c2cc(Br)cc3c2N(C(C)=O)CC3)cc1	-1.2%	-8.1%	·	-13.4%	2.9%	3.4%
CC1CC2(CCCCC2)Nc2c1ccc1ccccc21 (centres undefined)	?	2.2%	29.1	10.3µM*	6.2%	7.6%
O=C(Cc1ccc(S(=O)(=O)N2CCOCC2)s1)Oc1ccc(F)cc1	-29.1%	0.1%	-21.6	-35.6%	4.7%	6.3%
CC(CCc1ccc(O)cc1)N(C)CCc1ccccc1 (centres undefined)	-27.5%	26.0%	-2.5	-3.4%	4.8%	-19.7%
COc1ccccc1-c1cc(SC)c(C#N)c(=O)o1	3.66µM*	?	?	5.8µM*	0.0%	-61.7%
CCOC(=O)c1noc2ncn(CC(=O)O)c(=O)c12	?	5.6%	·	?	2.9%	-8.0%
SMILES	DT40 TDP1 CPT	TGFb SMAD3 inh	IL-1B inflam inh	DT40 TDP1 no CPT	TDP1 inh	HepG2 tox
CCOc1ccc(OCC)c(NC(=O)CN2CCN(c3cc(C)ccc3C)CC2)c1	20.6µM*	-27.8%	-23.6	23.1µM*	-8.0%	-22.9%
N#Cc1c(-c2ccc(F)cc2)cc(-c2cccnc2)nc1N	-0.9%	15.8%	-3.9	-0.8%	0.0%	6.5%
O=C(NCC(c1ccco1)S(=O)(=O)c1ccc(Cl)cc1)c1ccccc1F (centres undefined)	?	-17.0%	·	16.4µM*	-2.7%	-0.8%
O=C(CCc1nc(-c2ccccc2F)no1)Nc1ccc(Oc2ccccc2)cc1	23.1µM*	?	19.6	10.3µM*	6.3%	-8.6%
COc1ccc2cc(C(N)=O)c(=Nc3ccccc3)oc2c1	?	-6.5%	-24.4	14.6µM*	0.0%	-0.6%
CCC1(C)Cc2ccccc2-c2nc(NCCO)n(-c3ccccc3)c(=O)c21 (centres undefined)	4.11µM*	3.3%	-7.7	4.61µM*	0.2%	-8.2%
COc1ccccc1C(=O)N(CCC1CCCN1C)c1nc2ccccc2s1 (centres undefined)	-24.0%	?	-78.3*	?	2.4%	4.6%
CN(CCO)C(=O)c1cn(C2CCCN(Cc3ccc(C(F)(F)F)cc3)C2)nn1 (centres undefined)	1.5%[9.04 µM]	·	·	?	·	·
CCOc1cc2c(cc1O)CCC1C2CCC2(C)C(O)CCC12 (centres undefined)	0.259µM*	?	10.4	0.206µM*	·	-7.8%
CCOC(=O)c1cccc(NC(=O)COc2ccc([N+](=O)[O-])cc2)c1	?	-14.0%	9.9	?	-2.0%	-8.0%
Brc1ccc(-c2cn3ccccc3n2)s1	7.31µM*	?	4.2	23.1µM*	-1.1%	-23.1%
COc1ccc(C(=O)N=c2nc(-c3ccccc3)n(-c3ccccc3)s2)cc1	12.6µM*	-0.5%	·	?	·	-13.9%
CC(C)(C)NC(=O)C(c1ccc(C(F)(F)F)cc1)n1c(=O)c(-c2ccco2)nc2ccccc21 (centres undefined)	16.4µM*	·	26.6	18.4µM*	·	·
O=C(/C=C/c1ccc(OC(F)F)cc1)OCC(=O)N1CCC(c2ccccc2)=N1	?	-12.3%	5.4	?	0.7%	-6.7%
CCOc1ccc(OCC)c(NC(=O)CN2CCN(c3cccc(C)c3)C(C)C2)c1 (centres undefined)	14.6µM*	-4.7%	-24.7	14.6µM*	4.4%	-2.9%
COCCCNc1ncnc2onc(-c3ccc(F)cc3)c12	4.2%	1.3%	·	?	0.9%	-12.0%

High-throughput results as filed in PubChem.
